Hit rate of the full screen: of about 320,000 compounds, about 7,600 (2.4%) were called active. Inconclusive results (about 3%) are left out. Calls follow the shape of the dose curve; as a rule, active = well fitted activation curve with a large enough effect; inconclusive = small, poorly fitted or top-dose-only effect; inactive = no such curve, though single readings can be large or run the other way. Many of the other results were omitted from the sample, so actives are more common in it than they were.
Test: qHTS Assay for NPC1 Promoter Activators; also: nearly all actives have a fitted effect of over 60% in size;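 as to activation: reporter is driven by a mutant NPC1 promoter; % of control where 0% means no effect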
Settings: Huh7 NPC1 promoter luciferase reporter, 24 h; series mostly up to 9.22 µM; activation: at the top concentration
Outline: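 In 1536-well qHTS, Huh7 cells harboring an NPC1 promoter–luciferase construct received compound for 24 h; activation was quantified by luminescence following luciferase reagent addition.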
Potency is read from the fitted curve at half-maximal effect.

activation, inactive:
Nc1nonc1C(=O)NCCc1ccccc1 -0.723%
COc1ccc(-c2cc(C3CCN(c4ncccc4[N+](=O)[O-])CC3)[nH]n2)cc1 1.28%
CN(C(=O)C1CCOC1)c1nnc(-c2cccnc2)s1 (centres undefined) 3.19%
O=C(NCCc1cccc(F)c1)C1CCCN(c2nc3ccccc3s2)C1 (centres undefined) 3.92%
FC(F)Oc1ccccc1C1CC(c2ccc(Br)s2)Nc2ncnn21 (centres undefined) -3.94%
CCc1ccc(C(=O)N2CCN(S(=O)(=O)c3sc(C(=O)O)c(C)c3C(=O)O)CC2)cc1 -3.15%
CN(C)CCCN(C(=O)c1ccc(S(=O)(=O)N2CCCCCC2)cc1)c1nc2ccc(Br)cc2s1 -4.3%
COC(=O)Cc1[nH]n(-c2nc3ccccc3s2)c(=O)c1C(C)=Nc1ccc(OC)cc1 -16%
COc1ccc(C)cc1NC(=O)CCCN1C(=O)NC(C)(C)C1=O -6.41%
Cc1nc(N2CCCCC2)sc1C=O 0.38%
Cc1ccsc1C(=O)OCC(=O)Nc1cccc(F)c1 7.29%
Cc1cccc(C)c1OC(=O)CSc1nnc(-c2ccccc2)o1 -0.799%
CCOC(=O)CSc1nnc(-c2cccc(Br)c2)o1 -1.59%
COc1ccc(CCNC(=O)COc2ccc3c(c2)OCO3)cc1 0.465%
O=C(NCCSc1ncc(-c2ccccc2)[nH]1)c1ccco1 15.1%
CCN(CC)S(=O)(=O)c1ccc(CNC(=O)CN2C(=O)NC3(CCc4ccccc43)C2=O)cc1 (centres undefined) -1.9%
O=C(NCCCc1ccccc1)c1cc(COc2c(F)cccc2F)on1 24.8%
Cc1cccc(NC(=O)c2ccccc2NC(=O)C(C)(C)C)n1 -4.9%
CCOC(=O)c1cc2c(nc1NC(=S)Nc1ccccc1)CC(C)(CC)OC2 (centres undefined) 0.619%
COc1ccc(COCC(O)CN2CCC(C(N)=O)CC2)cc1 (centres undefined) 0.393%
N#Cc1ccccc1S(=O)(=O)N1CCN(Cc2c(O)ccc3ccccc23)CC1 -0.384%
COc1ccc(OC)c(/C=N/NC(=O)c2ccc[n+](CC(=O)c3ccccc3)c2)c1 2.89%
Cn1c(S(=O)(=O)O)nc2ccccc21 -5.2%
C/C(=N\NC(=S)Nc1ccc(C)cc1)c1cc2ccccc2o1 -1.99%
COc1ccccc1C(=O)Nc1ccc(C)c(S(=O)(=O)N2CCCCC2)c1 -2.07%
O=C(CN(C(=O)c1csnn1)c1ccc(Br)cc1)NC1CCCC1 1.31%
CC1CCCCC1NC(=O)NC(=O)COC(=O)C1=NN(c2ccccc2)C(=O)CC1 (centres undefined) -3.42%
COc1ccc(C(=O)Nc2cccc(S(C)(=O)=O)c2)cc1 2.72%
COc1cccc(CNC(=O)CN2C(=O)NC(Cc3ccccc3)(c3ccccc3)C2=O)c1 (centres undefined) -5.69%
CN(CC(=O)Nc1cccc(F)c1)C(=O)CC1CCCC1 -1.92%
O=C(CN(c1cc(C(F)(F)F)ccc1Cl)S(=O)(=O)c1ccccc1)NCc1cccnc1 -7.53%
O=C(NNC(=O)c1cc2c(s1)CCCC2)c1ccccc1 21.2%
O=C(CN1C(=O)CCS(=O)(=O)c2ccccc21)NCc1ccc(F)cc1 9.64%
O=S(=O)(NCCCN1CCOCC1)c1ccc(F)c(Cl)c1 -5.25%
CN(C(=O)CSc1nnc(C2CC2)n1C)C1CCCc2ccccc21 (centres undefined) -0.553%
CC(=O)c1ccc(S(=O)(=O)N2CCN(C(=O)/C=C/c3ccc4ccccc4n3)CC2)cc1 -11.2%
Cn1c(N)c(C(=O)COC(=O)/C=C/c2cccc(C(F)(F)F)c2)c(=O)n(C)c1=O 0.0298%
C[C@@H]1NC(=O)[C@@]2(C)[C@@H](c3ccccc3)[C@H]3COc4ccccc4[C@@H]3N2C1=O -0.11%
CCS(=O)(=O)n1nc(-c2ccc(OC)cc2)nc1SC 27.4%
CC(=O)c1ccccc1NC(=O)C1CC(=O)N(c2ccc3c(c2)OCCO3)C1 (centres undefined) -3.76%
CCc1noc(C)c1C(=O)N1CCN(S(=O)(=O)c2cccc(C(F)(F)F)c2)CC1 -1.26%
COc1ccc(-c2cc(C(F)(F)F)nc(NCc3cccnc3)n2)cc1 1.94%
COc1cccc(-c2cc(C(=O)N3CCN(c4ccccc4OC)CC3)no2)c1 -2.96%

Potency, active:
O=C(CSc1nc2ccccc2[nH]1)c1cccs1 1260 nM
O=C(c1ccc(F)cc1)N1CCC(n2nnc3ccccc32)CC1 4470 nM
COc1ccc(-c2csc(Nc3ccccn3)n2)cc1 631 nM
Cc1nn2cc(-c3ccc(Cl)cc3)cnc2c1Br 2240 nM
CCC(=O)NC(=Nc1nc2ccccc2s1)NC(=O)CC 1260 nM
CC(C)c1ccc(Nc2nnc(SCC(=O)c3nnc(-c4ccccc4)o3)s2)cc1 3980 nM
O=C(NC1CCCC1)c1cc(-c2ccccc2)on1 1260 nM
C(=N\Nc1ccc2ccccc2n1)/c1ccc2c(c1)OCO2 316 nM
Cc1ccc2cc(/C=N/Nc3ccc(C(=O)O)cc3)c(Cl)nc2c1 1120 nM
CCOc1ccc(N/C=C/C(=O)c2ccccc2)cc1 316 nM
Nc1c(C(=O)Nc2ccc3c(c2)OCCO3)nnn1Cc1ccccc1 3160 nM

Reference: PubChem BioAssay AID485313 (National Center for Advancing Translational Sciences (NCATS), 2010)
